In the library only some 5.2% were active in any assay of this set; here they are far more common.
Tau fluor cs: Counterscreen qHTS for Inhibitors of Tau Fibril Formation, Fluorescence Polarization | tau K18 P301L Alexa594 fluorescence, heparin fibrillization | actives 0.93% (n = 280,000) | AID 1463, 2008 | Potency, µM (series often up to 57.7 µM), without a hit: top-dose activity change, negative = decrease; further: potency means the concentration at half of the fitted maximal effect; nearly all actives have a fitted effect of over 55% in size
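Human K18 P301L tau (15 uM unlabeled plus 0.24 uM Alexa 594-labeled, final) in 100 mM sodium acetate pH 7 was mixed with compound and 20 uM heparin and incubated 6 hr at 37 C.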
Sfp inh: qHTS Assay for Inhibitors of Bacillus subtilis Sfp phosphopantetheinyl transferase (PPTase); 4'-phosphopantetheinyl transferase ffp (Bacillus subtilis), Q9F4F7; Potency, µM, without a hit: largest response in the series, negative = inhibition, hits mostly inhibitors; actives 3.5% (n = 310,000); Biochemical Sfp PPTase activity, qHTS;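 further: the enzyme is Sfp with the accession as filed and its product quenches rhodamine fluorescence; potency means the concentration at half of the fitted maximal effect; 0% = enzyme reaction without inhibitor and -100% = no enzyme wells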
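After 15 min at room temperature with compound, 15 nM Sfp received 5 uM rhodamine-CoA plus 12.5 uM BHQ-2-ybbR (50 mM Hepes pH 7.6, 10 mM MgCl2). Rate came from the fluorescence difference over 30 min, ex 525/em 598 nm.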
Tau ThT inhib: qHTS for Inhibitors of Tau Fibril Formation, Thioflavin T Binding; recombinant tau K18 P301L (four-repeat tau fragment), heparin-induced fibrillization, ThT fluorescence; actives 2.1% (n = 270,000); AID 1460, 2008; Potency, µM (highest dose often 57.4 µM), for inactives: at the top dose activity, negative = inhibition, most hits filed as inhibitors; Microtubule-associated protein tau (Homo sapiens), P10636; further: potency means the concentration at half of the fitted maximal effect; nearly all actives have a fitted effect of over 55% in size
Target sequence (P10636 561-689 P618L limits assumed): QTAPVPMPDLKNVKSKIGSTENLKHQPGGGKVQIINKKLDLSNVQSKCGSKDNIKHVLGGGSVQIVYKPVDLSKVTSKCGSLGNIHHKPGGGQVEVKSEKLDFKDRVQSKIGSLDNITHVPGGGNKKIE
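Recombinant human tau K18 fragment […] carrying P301L, 15 uM unlabeled plus 0.24 uM Alexa 594-labeled, was fibrillized with 20 uM heparin in 100 mM sodium acetate pH 7 for 6 hr at 37 C; 30 uM ThT fluorescence read after 1 hr.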
Coupling enz: qHTS Assay for Inhibitors of Fructose-1,6-bisphosphate Aldolase from Giardia Lamblia: Coupling assay counterscreen | coupling enzyme system counterscreen, AmpLite Red fluorescence | activity change, negative = inhibition, % at 58.2 µM, hits read low | actives 0.67% (n = 290,000); in the data active means activity change below about -30%
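Coupling enzymes only (glyceraldehyde-3-phosphate) + compound, at 57.5 uM final, 10 min RT; add substrate/coupling/AmpLite Red mix, 20 min RT; fluorescence ex 525/em 598 nm. Actives flag coupling-system interference.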
Tau fibril FP: qHTS for Inhibitors of Tau Fibril Formation, Fluorescence Polarization. Microtubule-associated protein tau (Homo sapiens), P10636. K18 P301L tau heparin fibrillization, Alexa594 FP, 6 h. actives 0.39% (n = 280,000). Potency, µM (doses to about 57.7 µM), for the others: top-dose activity, negative = inhibition, most hits filed as inhibitors; further: potency means the concentration at half of the fitted maximal effect; nearly all actives have a fitted effect of over 55% in size
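K18 P301L tau (15 uM unlabeled/0.24 uM Alexa 594-labeled, final) + compound + heparin 20 uM final; 100 mM NaOAc pH 7; 6 hr 37 C; ThT 30 uM final added, 1 hr RT; FP ex 555/em 632 nm.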
* hit, by the source's call; ? = inconclusive; nt = not tested or not shown; [ ] = another dose, or the depositor's remark. Unless noted, the call rests on the fitted dose curve; in most records, active means well fitted curve in the direction sought with a large enough effect; inconclusive means small, poorly fitted or top-dose-only effect, or another doubt; inactive means no such curve, though single readings can be large; an effect the other way counts as inactive or inconclusive. Unless noted, on the % scale 0 is the no-effect control and ±100 the full control effect.

SMILES | Tau fluor cs | Sfp inh | Tau ThT inhib | Coupling enz | Tau fibril FP
CCOc1ccc(-c2cc(-c3nc(-c4ccc(C)cc4)no3)[nH]n2)cc1 | -16% | nt | 1% | nt | ?
CCOC(=O)c1ccc2c(c1)N(Cc1ccc(F)cc1Cl)C(=O)c1ccccc1S2 | -8% | nt | 3% | nt | -3%
Nc1ccc2oc(Cc3ccc(Cl)cc3)nc2c1 | ? | nt | 22µM* | nt | ?
O=[N+]([O-])c1ccc(C[n+]2cccc3ccc4cccnc4c32)cc1 | 3% | 14µM* | 4% | -6 | 12%
Cc1ccc2cc(C=O)c(N(C)C)nc2c1 | 8% | 6% | -6% | -2 | 6%
FC(F)Oc1ccc(NC(=S)Nn2cnnc2)cc1 | 0% | 22µM* | ? | -1 | -13%
COc1ccc(CNC(=O)COC(=O)c2cc(-c3ccco3)nc3ccccc23)cc1 | ? | ? | ? | -2 | 4%
CCCCN(C)CCCNC(=O)Cn1ncc2c3ccccc3n(Cc3ccccc3F)c2c1=O | -8% | nt | 2% | nt | -1%
O=[N+]([O-])c1ccc(N2CCCCC2)cc1N1CCOCC1 | -6% | 14% | ? | 1 | -11%
NC(=O)CC(NC(=O)c1ccc(Br)cc1)c1ccc(NCc2ccc(F)c(F)c2)c([N+](=O)[O-])c1 (stereo not drawn) | -14% | 50µM* | ? | 3 | -14%
FC(F)(F)c1ccccc1/C=N/n1c(COc2ccccc2)n[nH]c1=S | nt | 50µM* | nt | 6 | nt
CC[N+](C)(C)CC/C=C1/c2ccccc2Sc2ccc(Cl)cc21 | 5% | -15% | -3% | -3 | 7%
COc1ccc2cc(C(c3nnnn3C(C)(C)C)N3CCc4ccccc4C3)c(=O)[nH]c2c1 (stereo not drawn) | -13% | ? | ? | -16 | -4%
COC(=O)c1[nH]c2cc(OC)ccc2c1N | -21% | 25µM* | ? | 1 | -5%
CCN1C/C(=C/c2ccc(OC)c(O)c2)C(=O)/C(=C/c2ccc(OC)c(O)c2)C1 | -28% | -6% | 14µM* | -6 | ?
CCC(C)(C)n1nnnc1C(c1cc2cc(C)cc(C)c2[nH]c1=O)N1CCCC1 (stereo not drawn) | -22% | 25µM* | ? | -8 | -5%
Cc1cc2nc(C)c(=O)n(C)c2cc1C | 2% | 0% | 1% | -1 | -2%
COc1ccc(NC(=O)NC23CC4(C)CC(C)(CC(C)(C4)C2)C3)cc1OC | 13µM*[quencher] | 25% | ? | 3 | 4%
Cc1ccc(-n2nc3c(N4CCC(C(=O)NCCC(C)C)CC4)nnc(C)c3c2C)cc1 | 0% | nt | -9% | nt | -9%
Cc1ccc2nc(NC(=O)c3cc(=O)c4cc(C)c(C)cc4o3)sc2c1 | -10% | nt | ? | nt | -8%
COc1ccc(NC(=O)Nc2sc3nc4n(c(=O)c3c2C)CCC(C)CC4)cc1OC (stereo not drawn) | 8.9µM*[quencher] | nt | ? | nt | ?
CN1CCN(c2nc(-c3ccccc3C(F)(F)F)nc3ccccc23)CC1 | nt | 18% | nt | 1 | nt
COc1cccc2[nH]c(C(=O)NN)c(N)c12 | ? | -1% | 28µM* | -4 | ?
Oc1ccc(N2CCN(C(c3ccccn3)c3nnnn3C3CCCC3)CC2)cc1 (stereo not drawn) | -16% | 18µM* | ? | -16 | -2%
COc1ccccc1NC(=O)c1cc2c(-c3ccccc3)nn(-c3ccccc3)c2s1 | -24% | nt | -4% | nt | ?
SMILES | Tau fluor cs | Sfp inh | Tau ThT inhib | Coupling enz | Tau fibril FP
Cc1ccc(S(=O)(=O)Nc2cc3c(cc2N2CCOCC2)n(C)c(=O)c(=O)n3C)cc1 | nt | -2% | nt | nt | nt
COc1cc2c(cc1NC(=O)Nc1ccc(F)cc1)oc1ccccc12 | 6.3µM*[quencher] | ? | -2% | 2 | -8%
OCC1(CO)COC(C(Cl)(Cl)Cl)OC1 | nt | 26% | nt | nt | nt
CCCN(CCC)c1cc(C)nc2nc(-c3ccc(Cl)cc3)nn12 | 4% | nt | 1% | nt | -1%
Cc1cc(C)c2c(=O)c3c(oc2c1)C(=O)N(CCCOC(C)C)C3c1ccccc1F (stereo not drawn) | -4% | nt | -7% | nt | 2%
COc1ccccc1-[n+]1c(C)cc(/C=C2\Sc3ccccc3N2C)cc1C | -25% | -28% | ? | 2 | 3%
C=C1CN(C(C(=O)OC)C(C)C)S(=O)(=O)c2ccc(F)cc21 (stereo not drawn) | nt | 14% | nt | 0 | nt
C[C@]12C[C@H](O)C3[C@@H](CCC4=CC(=O)CC[C@@]43C)[C@@H]1CC[C@@H]2C(=O)CO (stereo partly drawn) | ? | nt | -8% | nt | 5%
COc1ccc(C2=CC(c3sccc3C)n3nnnc3N2)cc1 (stereo not drawn) | -15% | 50µM* | -14% | -4 | -5%
CCOC(=O)/C(C#N)=C1\CCCN1CC(N)=S | 2% | 35µM* | ? | 1 | -10%
O=C(/C=C/c1ccco1)c1cccnc1 | nt | 50µM* | nt | -1 | nt
COc1ccc(-c2nnc(SCC(=O)N(C)C3CCCCC3)o2)cc1OC | -30% | nt | -8% | nt | -12%
COc1ccccc1/C=C1\CCCC2=C1Nc1nnnn1C2c1ccccc1OC (stereo not drawn) | 15% | 50µM* | ? | -6 | -2%
CNc1ncnc2ccc(-c3ccccc3OC)cc12 | -8% | -11% | -1% | -6 | -8%
CNC(=S)Nc1ccc([N+](=O)[O-])cc1C | -9% | -19% | -8% | -2 | -3%
OC(CNCC(c1ccc(Cl)cc1Cl)c1c[nH]c2ccccc12)c1ccccc1 (stereo not drawn) | ? | 50µM* | ? | -2 | -9%
COc1cccc(OC)c1OCCN(C)C | 1% | 8% | -1% | -34* | 5%
O=C(CCCC(=O)N/N=C\c1ccccn1)N/N=C\c1ccccn1 | 0% | 40µM* | 3% | -1 | 0%
Brc1cccc(-c2nnn3c2nc(NCc2ccc4c(c2)OCO4)c2ccccc23)c1 | ? | nt | 17% | nt | -12%
COc1cccc(NC(=O)C/C(C)=N/NC(=O)c2ccccc2Cl)c1 | -5% | -4% | nt | -1 | -3%
C=CCn1c(C)cc(-c2csc(N)n2)c1C | ? | 40µM* | 16µM* | -8 | ?
CC(C)c1ccc(NC(=O)CCC(=O)NCc2ccco2)cc1 | nt | 11% | nt | 1 | nt
Nc1[nH]n(-c2ccccc2)c(=O)c1N=Nc1ccc2c(c1)OCO2 | 10µM*[quencher] | -22% | 2.2µM* | -7 | ?

Source: PubChem (National Center for Advancing Translational Sciences (NCATS))
